Measurements reported in PubChem BioAssay AID588453 (National Center for Advancing Translational Sciences (NCATS), 2011).
Screen size: about 390,000 compounds; about 4,000 (1%) were called active. Another 4% or so got no clear call; they are omitted. Calls follow the shape of the dose curve; as a rule, active = well fitted inhibition curve with a large enough effect; inconclusive = small, poorly fitted or top-dose-only effect; inactive = no such curve, though single readings can be large or run the other way. Only a selection was taken, and actives are over-represented in it overall.

What follows are molecules tested against Thioredoxin reductase 1, cytoplasmic (Rattus norvegicus) (UniProt O89049) (assay: qHTS Assay for Inhibitors of Mammalian Selenoprotein Thioredoxin Reductase 1 (TrxR1): qHTS). Conditions: recombinant rTrxR1, NADPH fluorescence consumption, selenite substrate; series mostly up to 114 µM.
Excerpt: The selenoprotein thioredoxin reductase (TrxR; EC 1.8.1.9) is a FAD containing homodimeric pyridine nucleotide-disulfide oxidoreductase with many cellular roles. Together with NADPH and its prime substrate thioredoxin (Trx), the enzyme forms the core of the Trx system. The mammalian Trx system exerts a wide spectrum of functions including redox regulation, antioxidant defense, regulation of transcription factors as well as support of cell growth and replication. Many of these functions involve the reduction of Trx, which may subsequently reduce a number of different substrates including ribonucleotide reductase, peroxiredoxins or NFkB. Mammalian TrxR itself also has a broad substrate specificity, reducing both protein and non-protein substrates, including low molecular weight compounds such as dehydroascorbate, lipoic acid, ubiquinone, and juglone. In addition, several drugs in clinical use for anticancer treatment are indeed known to target TrxR1.
This BioAssay is a validation of an NADPH fluorescence-based, dual-purpose qHTS rTrxR1 assay designed to find potential inhibitors and substrates of rTrxR1. For this particular BioAssay, actives are potential inhibitors. See related BioAssay for substrate data deposition.
NIH Molecular Libraries Probe Production Network [MLPCN]
NIH Chemical Genomics Center [NCGC]
Assay Provider: Elias Arner, Karolinska Institute
Assay protocol: 2 uL of reagents (buffer in column 4 as negative control and 90 nM rTrxR1 in columns 1-3 and 5-48) were dispensed into Greiner black solid-bottom 1,536-well assay plates, followed by 1 uL of NADPH (400 uM final concentration) to each well. The plates were centrifuged at 1000 rpm for 15 seconds and subsequently incubated for 5 min at room temperature (~22 deg C) to allow for rTrxR1 reduction. Compounds (23 nL) were then transferred via Kalypsys pin tool equipped with 1536-pin array (10 nL slotted pins, V&P Scientific, San Diego, CA). In addition, a duplicate 2-fold serial dilution of the control compounds auranofin, a known gold-based TrxR1 inhibitor, and juglone (5-hydroxy-1,4-naphthoquinone), a natural TrxR1 substrate, were pin-transferred to columns 2 and 3, respectively. After incubation for 15 min at room temperature (~22 deg C), 1 uL of selenite (400 uM final concentration) were dispensed to each well. The plate was immediately transferred to a ViewLux high-throughput CCD imager (PerkinElmer), wherein kinetic measurements of NADPH fluorescence (Ex 340 nm, Em 450 nm) were acquired (8 minute kinetic read, see Table 1). Read 1 was utilized to assess the capacity of a compound to serve as an rTrxR1 substrate, i.e. a decrease in NADPH fluorescence compared to the no-compound background is an indication of a substrate behavior for that particular compound. For inhibitory activity of a compound, delta values, computed as the difference in fluorescence intensity between the first and last reads of an 8-minute time kinetic window, were used. All reagents were diluted in an assay buffer consisting of 50 mM Tris-HCl, pH 7.5, 2 mM EDTA, and 0.01% Tween-20.
Throughout the screen, reagent bottle and all liquid lines were made light-tight to minimize reagent degradation. All screening operations were performed on a fully integrated robotic system (Kalypsys, San Diego, CA) containing one RX-130 and two RX-90 anthropomorphic robotic arms (Staubli, Duncan, SC). Library plates were screened starting from the lowest and proceeding to the highest concentration, and a 'double-pinning' step of the highest concentration was required to access higher concentrations of compounds. Vehicle-only plates, with DMSO being pin-transferred to the columns 5-48, were inserted uniformly at the beginning and the end of each library in order to monitor and record any shifts in the background, which can be affected by reagent dispensers or loss in enzyme activity over time. […]
% is scaled to controls: 0 for no effect and ±100 for the full control effect; potency is read from the fitted curve at half-maximal effect.
Also: nearly all actives have a fitted effect of over 65% in size.

Sequence of Thioredoxin reductase 1, cytoplasmic (Rattus norvegicus) (O89049 whole entry, looked up): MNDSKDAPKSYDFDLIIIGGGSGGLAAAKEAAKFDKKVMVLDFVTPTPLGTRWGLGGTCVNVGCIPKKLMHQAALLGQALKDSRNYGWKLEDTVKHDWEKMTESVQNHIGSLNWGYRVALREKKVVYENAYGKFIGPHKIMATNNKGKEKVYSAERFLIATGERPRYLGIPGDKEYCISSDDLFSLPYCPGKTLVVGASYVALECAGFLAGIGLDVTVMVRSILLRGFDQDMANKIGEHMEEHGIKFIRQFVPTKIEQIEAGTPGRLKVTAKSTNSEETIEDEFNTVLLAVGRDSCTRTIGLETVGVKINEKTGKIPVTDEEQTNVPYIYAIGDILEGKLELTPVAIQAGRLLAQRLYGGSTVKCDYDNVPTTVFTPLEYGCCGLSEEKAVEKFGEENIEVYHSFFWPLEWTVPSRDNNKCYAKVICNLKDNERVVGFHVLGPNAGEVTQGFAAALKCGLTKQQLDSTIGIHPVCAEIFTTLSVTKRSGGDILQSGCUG

Potency, active:
Cc1cccc(Oc2c([N+](=O)[O-])c(=O)n(C)c3ccccc23)c1 3.16 µM
OCCNc1ncnc2oc(-c3ccco3)c(-c3ccco3)c12 50.1 µM
CCCCOC(=O)CNc1nnc(SCC(=O)OCC)[nH]c1=O 11.2 µM
CCN1CCC2(CC1)N=C(c1ccc(F)cc1)C(=S)N2C(=O)c1ccc(C)cc1 15.8 µM
CC(C)(C)c1cc(CN2CCN(CCC#N)CC2)cc(C(C)(C)C)c1O 4.47 µM
COc1cc(NC(=O)c2noc3c2CSc2ccccc2-3)cc(OC)c1OC 14.1 µM
CN(C(=O)CC1C(=O)NCCN1Cc1ccc2ccccc2c1)C1CCOCC1 (stereo unspecified) 39.8 µM
Cc1ccc(CNC(=O)C2(C(F)(F)F)C/C(=C\Cc3ccccc3)CCCO2)o1 (stereo unspecified) 28.2 µM
Cc1ccc(/C=C/C(=O)Nc2ccc([N+](=O)[O-])c(NC(=O)/C=C/c3ccc(C)o3)c2)o1 25.1 µM
CCOc1ccc(NCCC(=O)c2ccc3c(c2)OCO3)cc1 2.24 µM
CCOc1ccc(N2C(=O)CC(N(O)c3ccccc3)C2=O)cc1 (stereo unspecified) 12.6 µM
Cc1cccc(NC(=O)CN2CCCN(S(=O)(=O)c3ccc(Br)s3)CC2)c1 12.6 µM
Cc1cc(C)nc(NNC2=CC(=O)CC(C)(C)C2)n1 14.1 µM
COC(=O)c1ccccc1NC(=S)NC(=O)c1ccccc1F 25.1 µM
Cc1cc(C)cc(C(=O)NC2C(=O)N3C(C(=O)O)=C(CSc4nnc(C)s4)CSC23)c1 (stereo unspecified) 8.91 µM
COCCNC(=O)Nc1ccc2nc(-c3ccco3)c(-c3ccco3)nc2c1 3.16 µM
COc1cccc(NCCC(=O)c2cccc([N+](=O)[O-])c2)c1 20 µM
Cc1ccc(/C([O-])=C(/C(=S)NCc2ccco2)[n+]2ccccc2)cc1[N+](=O)[O-] 56.2 µM
CC1=C(C)CC2C(=O)N(c3cccc4ccccc34)C(=O)C2C1 (stereo unspecified) 14.1 µM
O=S(=O)(c1ccccc1)c1nc(Cc2ccccc2)oc1N1CCOCC1 1.58 µM

Potency, inactive:
COc1ccc(C2C(=O)N(C3CCCCCC3)CC(=O)N2CCc2ccc(Cl)cc2)cc1OC (stereo unspecified)
C=CC1(C)CC(=O)C2(O)C(C)(O1)C(OC(C)=O)C(O)C1C(C)(C)CCC(O)C12C (stereo unspecified)
CC(CCCc1ccccc1)NC(=O)c1nn(-c2ccc(Cl)cc2)nc1CO (stereo unspecified)
Cc1cccc(N2CCN(C3=C(c4ccccc4)C(=O)c4ccccc43)CC2)c1C
Cc1cccc(CNC(=O)c2cnc3sc(N4CCCCC4)nn3c2=O)c1
Cc1nnc(SCC(=O)NNC(=O)c2ccc(Cl)cc2)n1CC1CCCO1 (stereo unspecified)
Cc1cccc(N2CCN(C(=O)CCn3c(=O)c4cccn4c4cccnc43)CC2C)c1 (stereo unspecified)
CCOCCCNC(=O)c1c(NC(=O)c2nc(SC)ncc2Cl)sc2c1CCCC2
CC1CCC2(CC1)N=C(c1ccccc1)C(=O)N2CC(=O)Nc1ccc(F)c(Cl)c1 (stereo unspecified)
CCOc1ccc(NC(=O)Cn2c(=O)n(CCCC(=O)NCc3ccc4c(c3)OCO4)c(=O)c3ccccc32)cc1
COc1ccc(S(=O)(=O)NCC(c2ccc(N(C)C)cc2)N2CCCC2)cc1 (stereo unspecified)
Clc1ccccc1CSc1nncn2c1cc1occc12
CC(=O)Nc1ccc(NC(=O)CSc2nnc3c4cc(Br)ccc4n(C)c3n2)cc1
CC(C)(C(=O)NO)c1ccccc1
Cc1ccccc1CNC(=O)Cn1c(C)c2cnn(-c3ccccc3)c(=O)c2c1C
COc1cccc(C(=O)Oc2cc(C)[nH]c(=O)c2[N+](=O)[O-])c1
COc1ccc(-c2cc(-c3nc(-c4cc(OC)c(OC)c(OC)c4)no3)[nH]n2)c(OC)c1
C=CC1=C(C(=O)O)N2C(=O)[C@@H](NC(=O)/C(=N/OCC(=O)O)c3csc(N)n3)[C@H]2SC1
Cc1ccc(S(=O)(=O)c2nnn3c2nc(N2CCN(c4ccccc4F)CC2)c2cc(Cl)ccc23)cc1C
Cc1ccc(-n2ncc3c(N4CCC(C(N)=O)CC4)ncnc32)cc1
CCc1nc2ccc(C(=O)N3CCN(c4cc(Cl)ccc4C)CC3)cc2nc1CC
CCOC(=O)N1CCN(c2cc(C)c([N+](=O)[O-])cc2F)CC1
CCCCOc1ccc(CN2C(=O)C(=O)c3cc(Br)cc(C)c32)cc1OC
CCOC(=O)c1nnn(CC(=O)NC(=O)Nc2ccccc2F)c1C(=O)OCC
Cc1cccc(NC(=O)CSc2nc3c([nH]c4ccccc43)c(=O)n2-c2cc(C)cc(C)c2)c1
COc1ccc(-n2c(SCC(=O)Nc3ccc(Cl)c(C)c3)nc3n[nH]c(C)c3c2=N)cc1
COC1=CC(=O)OC(c2ccc(OC)cc2)C1 (stereo unspecified)
CCc1ccc2oc(-c3ccc(C)c(NC(=O)/C=C/c4ccco4)c3)nc2c1
COc1ccccc1/C=C/c1nc(C#N)c(NC(C)c2ccccc2)o1 (stereo unspecified)
CCOc1ccc(-c2ccc(SCC(=O)N3CCOCC3)nn2)cc1
CC(C)(C)OC(=O)N(Cc1ccco1)S(=O)(=O)c1ccccc1Br
CCOC(=O)c1[nH]c(C)c(CCC(=O)N2CCN(c3ccccc3)CC2)c1C
COc1cc(CNC(=O)c2cc3n(n2)CCCN(Cc2cccc(F)c2)C3=O)cc(OC)c1OC
Cc1ccc(NC(=O)Cn2nnc3sc4c(c3c2=O)CCC(C)C4)cc1 (stereo unspecified)
Cc1cc(O)ccc1NC1=CC(=O)CC(C)(C)C1
Cc1ccc(Cn2c(=O)n(Cc3nc(-c4ccccc4)no3)c(=O)c3cc4c(cc32)OCO4)cc1
C=Cc1ccc(Cn2c(C(=O)OC)cc3sc(C)cc32)cc1
COc1ccc(CN2CCNC(=O)C2CC(=O)N(C)Cc2ccccn2)cc1OC (stereo unspecified)
Cc1ccc(S(=O)(=O)N(Cc2nc(-c3ccc(Cl)cc3)no2)C2CCCCC2)cc1
O=S(=O)(c1ccccc1)c1nc(-c2ccc(Cl)cc2Cl)oc1N1CCCCC1
CC1CCN(S(=O)(=O)c2ccc3c(c2)N(CC(=O)NCCc2ccccc2)C(=O)CO3)CC1
COc1ccc(Cl)cc1NC(=O)CCn1c(=O)c2cccn2c2ccccc21
O=C(COC(=O)[C@H](Cc1ccccc1)NC(=O)c1cccs1)Nc1cc(F)ccc1F
Cc1c(Cl)cccc1NC(=O)CCS(=O)(=O)c1ccc2c(c1)oc(=O)n2C
Cc1ccc2nc(COc3cccc(NC(=O)c4ccccc4Cl)c3)cc(=O)n2c1
CCc1ccccc1NC(=O)c1ccc2nc(CCc3ccccc3)oc2c1
Cc1cc(-c2ccc(C)c(S(=O)(=O)N3c4ccccc4CC3C)c2)on1 (stereo unspecified)
CCOC(=O)c1cnc2nc(SCc3ccccc3Cl)[nH]n2c1=O
COc1ccccc1-c1noc(CSc2nnc(-c3ccccc3)n2-c2ccc(C)c(C)c2)n1
Cc1cccc(C(=O)Nc2ccc(S(=O)(=O)N3CCCCC3c3cccnc3)cc2)c1 (stereo unspecified)
CCNC(=O)Cn1nc(C)n2c(cc3c(OC)cccc32)c1=O
CCC1CCCCN1S(=O)(=O)c1ccc(NC(=O)c2cc(=O)c3ccccc3o2)cc1 (stereo unspecified)
O=C(Cn1cc(SCc2cccc(Cl)c2)c2ccccc21)N1CCCCC1
NC(=O)CSc1oc(-c2cccs2)nc1S(=O)(=O)c1ccccc1
CCOC(=O)c1ccc(NC2=CC(c3ccc(OCC)cc3)N(c3ccc(C(=O)OCC)cc3)C2=O)cc1 (stereo unspecified)
COc1ccc(CNC(=O)c2cc3c(=O)[nH]c4ccc(C)cc4c3s2)c(OC)c1
COc1ccc(NC(=O)COCc2cc(-c3ccco3)on2)cc1
CC(=O)Nc1ccc(S(=O)(=O)N2N=NC3C2C2CC4C3(CN(C(=O)OC(C)(C)C)S4(=O)=O)O2)cc1 (stereo unspecified)
O=C(COc1ccccc1C(=O)Nc1ccccc1)Nc1cccc(F)c1
NC(=O)C1CCN(C(=O)c2ccc(F)c(S(=O)(=O)N3CCOCC3)c2)CC1
COc1ccc(-c2nc(=N)sn2-c2ccccc2)cc1
COc1ccc(C)cc1-n1c(-c2ccc(C)cc2)cc2c1CC(C)(C)CC2=O
Cc1cc(C)c(NC(=O)c2cc3sc(Cl)cc3n2C)c(C)c1
COc1ccc(NC(=O)CSc2nc3ncccc3[nH]2)c(OC)c1
Cc1noc(C)c1NC(=O)Nc1ccc2c(c1)C(=O)N([C@H](C)CO)C[C@H](C)[C@@H](CN(C)C(=O)Nc1ccc(C(F)(F)F)cc1)O2
O=C(Nc1ccc(Cl)cc1)c1cnn2c1NC(=C1CC1)C=C2C(F)F
O=C(CC1N=C2c3ccccc3N=C(SCc3ccc(F)cc3)N2C1=O)NCc1cccs1 (stereo unspecified)
COc1cccc(-c2nc(CS(=O)(=O)CC(=O)N3CCN(c4cc(C)ccc4C)CC3)c(C)o2)c1
O=C(CSc1nnc(CNC(=O)c2ccccc2)n1-c1ccc(F)cc1)Nc1ccccc1F
O=c1[nH]c2cc(Br)ccc2n2cccc12
CCOC(=O)Nc1ccc(S(=O)(=O)N(C)C(C)C)cc1
O=C(NCc1ccccc1Cl)c1cccn1-c1nnc(N2CCCCC2)s1
COc1cccc(Cn2c(SCc3ccc(C(=O)N4CCCCC4)cc3)nc3ccncc32)c1
CCOC(=O)c1ccc(NC(=O)C2CC(=O)N(c3ccc(C(C)C)cc3)C2)cc1 (stereo unspecified)
COc1ccc(-c2nc3c(c(SCC(=O)Nc4ccc(C(=O)O)cc4)n2)Cc2ccccc2O3)cc1

Activity change, negative = inhibition, inactive:
CN(C)c1ccc(/C=N\Nc2ccc([N+](=O)[O-])cc2[N+](=O)[O-])cc1Cl 26.5% [at 0.0914 µM]
